Records with an inconclusive call do not appear. Values without a mark were called inactive. The source made the active and inactive calls. Calls follow the shape of the dose curve; as a rule, active = well fitted curve in the direction sought with a large enough effect; inconclusive = small, poorly fitted or top-dose-only effect, or another doubt; inactive = no such curve, though single readings can be large; an effect the other way counts as inactive or inconclusive.

Our source for the Potency and outcome values is PubChem BioAssay (NCATS).

The nature of assay [1]: SW1088 Cancer Cell Toxicity qHTS against the NCATS CANVASS Library (AID 1347350). Also: nearly all actives have a fitted effect of over 75% in size. Also: potency is read from the fitted curve at half-maximal effect. The method, boiled down: (§1)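 Per well, 1000 cells; exposure 72 h with compound at 11 final concentrations; readout CellTiter-Glo luminescence.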
Assay [2] in a line: A2780 Cisplatin Sensitive Ovarian Cancer Cell Toxicity qHTS against the NCATS CANVASS Library (AID 1347353). Also: nearly all actives have a fitted effect of over 60% in size. Also: potency is read from the fitted curve at half-maximal effect. Put shortly: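 Cells are plated at 750 per well and rest for 4 hours. Compounds are added across eleven concentrations, and incubated 72 hours before ATP is quantified by luminescence.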
In general terms: qHTS replaces the single test concentration by a dilution series.

The nature of assay [3]: UWB1.289-WTBRCA1 Cancer Cell Toxicity qHTS against the NCATS CANVASS Library (AID 1347354). Also: potency is read from the fitted curve at half-maximal effect. Put shortly:
(§2)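 First, 1000 cells go into each well and rest for 4 hours. Next, an 11-point dilution range is pinned in. Plates then incubate 72 hours before CellTiter-Glo addition and luminescence reading.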

Assay [4] is described as follows: HEK-293 Cancer Cell Toxicity qHTS against the NCATS CANVASS Library (AID 1347355). Also: nearly all actives have a fitted effect of over 65% in size. Also: potency is read from the fitted curve at half-maximal effect. As to outcome: series mostly up to about 46 µM. Put shortly: as §2
The subject of assay [5] is NAD(P)H diaphorase (Clostridium kluyveri). In words: Diaphorse counterscreen qHTS: Assay Interference Panel against the NCATS CANVASS Library (AID 1347362). Put shortly: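 Counterscreen for coupling-enzyme interference: resorufin fluorescence from resazurin/NADH turnover, read after 5 min at room temperature. Compounds were tested over an 11-point series after 15 min dark preincubation with diaphorase in PBS-Tween.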
For orientation: The purpose of a counterscreen is to sort out artefacts and off-target activity.

The nature of assay [6]: KB-8-5-11 Cancer Cell Toxicity qHTS against the NCATS CANVASS Library (AID 1347364). Also: nearly all actives have a fitted effect of over 75% in size. Also: potency is read from the fitted curve at half-maximal effect. The method, boiled down: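 Terse: KB-8-5-11, 500 cells/well, 72 hr, 37C/5% CO2, 11-pt titration, CellTiter-Glo readout; confirmatory runs ± 1uM tariquidar in medium.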
Assay [7] can be described thus: SDT Cancer Cell Toxicity qHTS against the NCATS CANVASS Library (AID 1347365). Also: nearly all actives have a fitted effect of over 60% in size. Also: potency is read from the fitted curve at half-maximal effect. The method, boiled down: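 Cytotoxicity is measured from cellular ATP: compounds in an 11-point concentration series are pinned onto SDT cells, incubated 72 hr at 37C, then CellTiterGlo is added and luminescence read.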
Assay [8] in a line: KB-3-1 Cancer Cell Toxicity qHTS against the NCATS CANVASS Library (AID 1347366). Also: nearly all actives have a fitted effect of over 75% in size. Also: potency is read from the fitted curve at half-maximal effect. The method, boiled down:
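Seed KB-3-1 cells at 500/well in DMEM with 10% FBS, add compounds, incubate 72 hr at 37C and 5% CO2, then add CellTiter-Glo and read luminescence after 10 minutes.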

Assay [9] can be described thus: qHTS for Hypoxia signaling pathway (HIF-1) antagonists against the NCATS CANVASS Library (AID 1347374). Also: nearly all actives have a fitted effect of over 60% in size. Also: potency is read from the fitted curve at half-maximal effect. The method, boiled down:
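Antagonism scored as loss of CoCl2-driven (60 uM stock added) HRE beta-lactamase signal, read by CCF4 FRET at 460/530 nm. Compounds were tested in an 11-point series on ME-180 reporter cells for 17 hrs at 37C, with parallel CellTiter-Glo cytotoxicity.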

Assay [10] is described as follows: qHTS for Hypoxia signaling pathway (HIF-1) agonists against the NCATS CANVASS Library (AID 1347375). Put shortly:
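Cells plated and rested 5 h, compounds pinned in DMSO across 11 concentrations, incubated 17 h at 37C, loaded with CCF4-AM for 2 h, fluorescence read at 460 and 530 nm, then CellTiter-Glo luminescence measured for viability and normalization.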

The nature of assay [11]: DH5-alpha competent E. coli microbial cell viability qHTS against the NCATS CANVASS Library (AID 1347377). Conditions: outcome: dose series up to 46.1 µM unless noted. Put shortly:
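Bacteria were dispensed at 0.2 OD, then compounds were pin-transferred. Plates were incubated overnight at 37C, after which BacTiter-Glo was added and luminescence measured 20 min later.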

Assay [12] can be described thus: qHTS for H2AX Agonists against the NCATS CANVASS Library (AID 1347378).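 Also: phospho-H2AX S139 level in CHO-K1 lysates by TR-FRET emission ratio.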 Also: potency is read from the fitted curve at half-maximal effect. The method, boiled down: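 Following overnight seeding, CHO-K1 cells are incubated with a concentration series of compound for 3 hr at 37C (final DMSO 0.76%). Cells are then lysed, detection antibodies added, and emission ratio 665/620 nm recorded after 24 hr at room temperature.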
The nature of assay [13]: qHTS for Activators of p53 Stress Response Pathway screened against the NCATS CANVASS Library (AID 1347388). The method, boiled down: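 Beta-lactamase reporter driven by p53 response elements in HCT-116 cells, read as the 460 nm/530 nm emission ratio after CCF4 loading, following 16 h of exposure to an 11-point series. Cell viability was measured in the same wells by CellTiter-Glo luminescence.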

Assay [14] in a line: Secretion counterscreen for inhibitors of the SERCaMP assay screened against the NCATS CANVASS Library (AID 1347390).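 Also: light from luciferase secreted into medium read as a measure of general secretion.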 Also: potency is read from the fitted curve at half-maximal effect. The method, boiled down:
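Counterscreen identifying compounds that disrupt secretion, using SH-SY5Y cells with a constitutively secreted Gaussia luciferase reporter. A 20 h compound exposure (top 77 uM) precedes luminescent detection with coelenterazine.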

Assay [15] in a line: qHTS for activators of dead-cell proteases activity screened against the NCATS CANVASS Library (AID 1347392).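 Also: luminescence from protease leaking out of membrane-damaged cells cleaving impermeant substrate; rising signal means more cytotoxicity.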 Also: potency is read from the fitted curve at half-maximal effect. The method, boiled down:
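Luminescent dead-cell protease readout (AAF-aminoluciferin, 15 min, room temperature) after 5 h compound treatment of HepG2 cells (2000/well, pre-attached 18 h). Eleven concentrations.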

The nature of assay [16]: qHTS for inhibitors of ER calcium dysfunction: SERCaMP assay screened against the NCATS CANVASS Library (AID 1347393). Also: nearly all actives have a fitted effect of over 40% in size. Also: potency is read from the fitted curve at half-maximal effect. The method, boiled down:
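Thapsigargin-induced ER calcium depletion drives GLuc-SERCaMP secretion from SH-SY5Y cells; compounds given 16 h beforehand were scored by lowered coelenterazine luminescence after 4 h challenge.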

A short description of assay [17]: qHTS for inhibitors of Wild type Zika virus screened against the NCATS CANVASS Library (AID 1347396).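 Also: ATP luminescence of surviving cells so rescue from viral cell killing; series mostly up to about 46 µM.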 Put shortly: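 Using ATP-based luminescence (CellTiter Glo), this screen scores rescue of Vero 766 cells from wild-type Zika killing at 72 h post-infection. Compounds are tested in a concentration series.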
Assay [18] can be described thus: Viability qHTS for inhibitors of the SERCaMP assay screened against the NCATS CANVASS Library (AID 1347400). Also: nearly all actives have a fitted effect of over 70% in size. Also: potency is read from the fitted curve at half-maximal effect. The method, boiled down: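 Seed SH-SY5Y-GLuc SERCaMP MJH297 cells at 1000 per well, incubate 4 h, add compounds across an 11-point range, incubate 48 h at 37C, then add CellTiter-Glo and read luminescence.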
Assay [19] in a line: Redox Reaction Profiling qHTS: Assay Interference Panel against the NCATS CANVASS Library (AID 1347401). Put shortly:
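Redox-cycling liability assessed as DTT-driven conversion of resazurin (5 uM, with 200 uM DTT, HEPES pH 7.3) to fluorescent resorufin. Fluorescence at 525/598 nm measured initially and after 15 min dark incubation.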

A short description of assay [20]: UWB1.289 Cancer Cell Toxicity qHTS against the NCATS CANVASS Library (AID 1347347). Also: nearly all actives have a fitted effect of over 60% in size. Also: potency is read from the fitted curve at half-maximal effect. The method, boiled down: as §1

For `C=C(C)[C@@H]1CC[C@]2(C)CC[C@]3(C)[C@H](CC[C@@H]4[C@@]5(C)CC[C@H](O)C(C)(C)[C@@H]5CC[C@]43C)[C@@H]12`, the Potency result in assay [1], in assay [2], in [3], in assay [4], in assay [5] and in [6] was “inactive” each time. The Potency entry in assay [7], in assay [8], in assay [9], in [10], in assay [12] and in [13] was “inactive” in each case. Moreover, the Potency entry in assay [14], in assay [15], in assay [16], in assay [17], in assay [18] and in assay [19] was “inactive” throughout. Moreover, the result in assay [11] was inactive.

Take `CCCCCCCCCCCCCCC[C@H](O)C[C@@H](O)C[C@@H](O)C[C@@H](O)C[C@@H](O)C[C@H]1CC=CC(=O)O1`: the Potency in assay [20] is 2.11 µM (active); in assay [1] it was 1.49 µM (active); in [2], 0.743 µM (active); in assay [3], 3.34 µM (active); in assay [4], 5.26 µM (active); in assay [6], 6.62 µM (active). For the same molecule, the Potency is 2.96 µM (active) in [7]; 9.35 µM (active) in assay [8]; 8.6 µM (active) in assay [14]; 13.2 µM (active) in assay [15]; 12 µM (active) in [18]. The Potency result in assay [5], in assay [13], in assay [16] and in assay [19] was “inactive” throughout. In addition, in [11], the call was inactive.

Consider `O=C(O)[C@@]12CO[C@@]3(O)C4CCN(CC[C@H]31)[C@H]4c1c2[nH]c2ccccc12`, for which the Potency result in [20], in assay [1], in assay [2], in assay [3], in assay [4] and in assay [5] was “inactive” in each case. Further, the Potency result in assay [6], in assay [7], in [8], in [9], in assay [10] and in assay [12] was “inactive” each time. For the same molecule, the Potency entry in assay [13], in assay [14], in assay [15], in assay [16], in assay [17] and in assay [18] was “inactive” each time. For the same molecule, in assay [19], the Potency result is “inactive”. In addition, the molecule was classed as inactive in [11].

On to `CC1=CC[C@@]2(C[C@@H]1O)[C@@H](C(=O)O)CC[C@H]2C(C)C`, for which the Potency entry in assay [20], in assay [1], in [2], in [3], in [4] and in assay [5] was “inactive” each time. The Potency entry in [6], in [7], in [8], in [9], in assay [10] and in [12] was “inactive” each time. For the same molecule, the Potency entry in [13], in assay [14], in assay [15], in [17], in assay [18] and in assay [19] was “inactive” in each case. The call in [11] was inactive.

For the molecule `C=C1C(=O)O[C@H]2C[C@H](C)[C@@H]3CC(=O)C(C)=C3[C@H](O)[C@H]12`, the Potency result in assay [1], in assay [5], in assay [13], in [17] and in assay [19] was “inactive” each time. The Potency in assay [2] was 2.96 µM (active); in assay [4], 7.43 µM (active); in assay [7], 16.6 µM (active); in [9], 7.47 µM (active); in assay [12], 17.2 µM (active); in assay [14], 34.3 µM (active). For the same molecule, the Potency in assay [16] was 1.72 µM (active); in assay [18], 21.4 µM (active).

Consider `C/C(=C\[C@H](C)C(=O)CCCC1CC(=O)NC(=O)C1)C(O)[C@@H](C)[C@H](O)C/C=C/CC/C=C/C(=O)O` (stereo not given in full), for which the Potency result in [20], in assay [2], in [3], in assay [4], in [5] and in [6] was “inactive” each time. Also, the Potency result in [7], in [8], in assay [9], in assay [10], in [12] and in [13] was “inactive” each time. The Potency entry in assay [14], in assay [15], in [16], in assay [17] and in assay [18] was “inactive” each time. Moreover, in assay [11], the result was inactive.
